Experimental findings from PubChem BioAssay (Tox21) are described below.

Molecules are shown by their SMILES. Inconclusive results are not listed. Where a call stands in place of a potency, no number is given. The source made the active and inactive calls. Calls come from the whole dose curve; as a rule, active = well fitted activation curve with a large enough effect in the repeat runs; inconclusive = weak or mixed curves; inactive = flat fitted curve, though single readings scatter.
Potency is the fitted concentration of half-maximal effect.

This assay can be described thus: A CellTox Green Cytotoxicity Assay to monitor cytotoxicity in HEK293 cells - 8 hour (AID 1224884). Note: nearly all actives have a fitted effect of over 35% in size. As to conditions: CellTox Green fluorescence; series mostly up to 76.8 µM. From the text: National Center for Advancing Translational Sciences [NCATS]
NIH Chemical Genomics Center [NCGC]
U.S. Environmental Protection Agency [EPA]
National Institutes of Environmental Health Sciences [NIEHS]
National Toxicology Program [NTP]
Cell-based models are critical for drug discovery. Determining the natural cytotoxic effects resulting from test compounds is an essential research activity. A CellTox Green Cytotoxicity Assay to monitor cytotoxicity in real time of continues cell culture during 40 hours of the compound treatment was used to screen Tox21 10K library compounds in Hek293 cells. CellTox Green Cytotoxicity Assay is a nonlytic, homogeneous, biofluorescent method to measure cytotoxicity in cell culture after experimental manipulation. The assay system uses a proprietary asymmetric cyanine dye that is excluded from viable cells but preferentially stains the dead cell's DNA. […] Viable cells produce no appreciable increases in fluorescence. Therefore, the fluorescence signal produced by the binding interaction with dead cell DNA is proportional to cytotoxicity.
The mixture of Hek293 cell suspension and reagents were dispensed at 600cells/6 ul/well in 1536-well tissue culture treated black solid bottom plates using a Multidrop dispenser. After the assay plates were incubated at a 37 C/5% CO2 incubator for 5 hours, 23 nL of compounds dissolved in DMSO, positive and negative controls was transferred to the assay plate by a pintool work station. The plates were incubated at 37 C for 40 hours. The fluorescence intensity were measured at 0h, 8h, 16h, 24h, 32h and 40h time points using ViewLux plate reader during compound treatment.
`Cc1ccc(C)cc1`: the Potency result was “inactive”. For `CCCCNS(=O)(=O)c1ccc(C)cc1`, the Potency result is “inactive”. `CCN1C(=O)c2ccccc2C1Nc1ccc(OCCN2CCCCC2)cc1` (stereo not given): the Potency result was “inactive”. As to `FC(F)(F)c1cccc(Cl)c1`, the Potency result is “inactive”.

In the case of `C=C(C)C(=O)OCCCCCCCCCC`, the Potency entry was “inactive”. Turning to `Cc1cccc(C(=O)O)c1O`, the Potency entry is “inactive”. The same measure, in the same setting: under `CC(C)(c1cc(Br)c(OCC(Br)CBr)c(Br)c1)c1cc(Br)c(OCC(Br)CBr)c(Br)c1` (stereo not given) stands “inactive”; under `Cc1cccc(C)c1NC(=O)c1ccc(N)cc1`, “inactive”. On to `CCCCCCCCCCCCOC(=O)c1ccc(O)cc1`, for which the Potency result is “inactive”. `CCOC(=O)c1ccc(C2CCC(NC[C@H](O)COc3ccc(O)c(NS(C)(=O)=O)c3)CC2)cc1` (stereo not given in full): the Potency result was “inactive”.

Take `Nc1ccc(C(=O)O)c(O)c1`: the Potency result was “inactive”. Still for that read-out and setting: under `COC(=O)Nc1nc2ccc(C(=O)c3ccccc3)cc2[nH]1` stands “inactive”. Still for that read-out and setting: in the case of `Oc1ccccc1O` it was “inactive”; in that of `CNC(=O)c1ccccc1Sc1ccc2c(/C=C/c3ccccn3)n[nH]c2c1`, “inactive”; in that of `C=Cc1cccc(C)c1`, “inactive”. As for `O=C(Nc1ccc2c(O)c(N=Nc3ccc(N=Nc4ccc(S(=O)(=O)O)cc4)cc3)c(S(=O)(=O)O)cc2c1)c1ccccc1`, the Potency entry is “inactive”. As for `O=C(O)Cc1ccccc1Nc1c(Cl)cccc1Cl`, the Potency entry is “inactive”. On the same count and under the same terms, under `COCCOc1cc2cc(C(=O)NC3CCN(C(C)C)CC3)n(CC(=O)Nc3ccc(Cl)cn3)c2cn1` stands “inactive”; under `CCn1c2ccccc2c2cc([N+](=O)[O-])ccc21`, “inactive”. `O=C1CCCCCCCCCCCCCCCO1`: the Potency was 43.6 µM (active). The same measure, in the same setting: under `COC(=O)C1=C(C)NC(C)=C(C(=O)OCCN2CCN(C(c3ccccc3)c3ccccc3)CC2)C1c1cccc([N+](=O)[O-])c1` (stereo not given) stands “inactive”; under `OC1CCC(C2CCCCC2)CC1` (stereo not given), “inactive”; under `C#C[C@]1(OC(C)=O)CC[C@H]2[C@@H]3CCC4=C/C(=N/O)CC[C@@H]4[C@H]3CC[C@@]21CC`, “inactive”. Regarding `O=c1[nH]c2ccccc2n1CCCN1CCN(C(c2ccccc2)c2ccccc2)CC1`, the Potency result was “inactive”. For `C=C(CC)C(=O)c1ccc(OCC(=O)O)c(Cl)c1Cl`, the Potency result was “inactive”. In the case of `CC(C)Cn1cnc2c(N)nc3ccccc3c21`, the cytotoxicity increase was 2.79% [at 15.8 µM] (inactive). As for `CC[N+](CC)(CC)CCOc1ccc(/C=C/c2ccccc2)cc1`, the Potency result is “inactive”. With `CC(C)(C)C1CCC(=O)CC1`, the Potency result was “inactive”. The same measure, in the same setting: under `OCCN1CCN(CCCN2c3ccccc3Sc3ccc(C(F)(F)F)cc32)CC1` stands “inactive”; under `COc1cccc2c1C(=O)c1c(O)c3c(c(O)c1C2=O)C[C@@](O)(C(C)=O)C[C@@H]3O[C@H]1C[C@H](N)[C@H](O)[C@H](C)O1`, 39.1 µM (active). As to `Cc1cc(C)c(/C=C2\C(=O)Nc3ccccc32)[nH]1`, the Potency was 16.9 µM (active). `Cc1ccc(N/N=c2\c(=O)cc/c(=N\Nc3ccc(S(=O)(=O)O)cc3)c2=O)c(C)c1`: the Potency result is “inactive”. As for `Cc1cccc2cccnc12`, the Potency result is “inactive”. With `CC(=O)c1ccc(C(C)=O)cc1`, the Potency result was “inactive”. As to `Nc1nc(-c2ccccc2)cs1`, the Potency result was “inactive”.

With `Cc1c(N)cccc1C(F)(F)F`, the Potency result is “inactive”. Take `C=Cc1ccccc1C=C`: the Potency entry was “inactive”. Still for that read-out and setting: in the case of `O=C(O)c1cc(N=Nc2ccc([N+](=O)[O-])cc2)ccc1O` it was “inactive”; in that of `CNc1ccc([N+](=O)[O-])cc1`, “inactive”. Regarding `Cc1c2ccccc2c(C)c2c1ccc1ccccc12`, the Potency result was “inactive”.
